These results are taken from PubChem BioAssay.

The test system of assay [1] is Wnt5a (protein binding on small-molecule microarray). The experiment in a line: small molecules binding Wnt5a protein – biophysical, small-molecule microarray, 635/667 nm fluorescence, primary screen (AID 1142).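 Note: fluorescence read at 667 nm with signal to noise per printed feature.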 To be noted: 635 nm fluorescence, higher = more signal.
Assay [2] is described as follows: ATP-based viability of Huh7 replicon cells – cell-based, CellTiter-Glo luminescence, basal, 48 h, cytotoxicity control for HCV replication inhibitor project, primary screen (AID 1143).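 Note: Huh7 hepatoma cells carrying a hepatitis C replication reporter with no stimulus; test concentration not given here.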 To be noted: higher = more signal, called active from +8 up or from −8 down. A general note: In antiviral work, replicon cells carry a viral genome segment that copies itself.
Assay [3] in a line: Pseudomonas biofilm growth suppression – PAO1 strain, BacTiter-Glo luminescence, LB-PBS, primary screen (AID 1144). To be noted: P. aeruginosa PAO1 biofilm, 12 h, higher = more signal.
Assay [4] can be described thus: basal CRE-LacZ reporter activity in PC12 – cell-based, unstimulated, primary screen (AID 1145). To be noted: no forskolin, luminescence, 4.5 h, higher = more signal, called active from +8 up or from −8 down.
Assay [5] in a line: forskolin-driven CRE-LacZ activity in PC12 – cell-based, CRE-LacZ reporter, forskolin-stimulated, primary screen (AID 1146).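 Note: PC12 cells with 6xCRE LacZ reporter stimulated by forskolin 10 µM; beta-galactosidase reporter signal reflecting CREB driven transcription.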 As to conditions: luminescence, 4.5 h, higher = more signal, called active from +8 up or from −8 down.
Assay [6] deals with Streptavidin (Streptomyces avidinii) (UniProt P22629). The experiment in a line: compounds binding control protein streptavidin – biophysical, small-molecule microarray, 635/667 nm fluorescence, artefact control for SMM compound annotation, primary screen (AID 1147).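 Note: signal reflects streptavidin binding to arrayed compounds as a control protein.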 To be noted: higher = more signal.
Streptavidin (Streptomyces avidinii), sequence (P22629 whole entry, looked up): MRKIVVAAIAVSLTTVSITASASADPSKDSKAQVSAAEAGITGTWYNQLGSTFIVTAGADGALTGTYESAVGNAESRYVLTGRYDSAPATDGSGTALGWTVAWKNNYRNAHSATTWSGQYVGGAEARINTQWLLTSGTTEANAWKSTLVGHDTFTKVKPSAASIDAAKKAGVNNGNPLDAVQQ
Assay [7] can be described thus: probe aInhba binding on compound microarray – biochemical, small-molecule microarray, 635/667 nm fluorescence, primary screen (AID 1148).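 Note: score merges 667nm spot fluorescence with signal-to-noise for antibody binding to printed compounds.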 To be noted: higher = more signal.
Assay [8] has as its target Torsin-1A (Homo sapiens) (UniProt O14656). Briefly: TOR1A wild-type binding on microarray – cell lysate, small-molecule microarray, lysate, 635/667 nm, primary screen (AID 1149). As to conditions: COS7 hTOR1A-WT lysate, 635 nm fluorescence, higher = more signal.
The target is the same in assay [9]. The experiment in a line: torsin A mutant lysate binding on microarrays – cell lysate, small-molecule microarray, COS7 lysate, 635/667 nm fluorescence, primary screen (AID 1150).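 Note: score pools 667 nm emission and signal to noise measuring lysate protein binding.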 To be noted: COS7 hTOR1A mutant lysate, 635 nm fluorescence, higher = more signal.
Assay [10] concerns Sonic hedgehog protein (Shh). Briefly: Sonic hedgehog microarray binding compounds – biochemical, small-molecule microarray, 635/667 nm fluorescence, primary screen (AID 1151).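 Note: Shh protein binding to compounds spotted on small-molecule microarray slides; score combines spot fluorescence intensity with signal-to-noise across triplicate slides.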 As to conditions: 635 nm fluorescence, higher = more signal.
A short description of assay [11]: optical density shifts of acrAB sulA E. coli – strain DRC41, OD650, 48 h, E. coli filamentation inducer project, primary screen (AID 1152).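 Note: E. coli MC1000 strain DRC41 lacking acrAB efflux pump and sulA.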 As to conditions: higher = more signal, called active from +8 up or from −8 down.
A short description of assay [12]: probe aLefty1 binding on compound microarray – biochemical, small-molecule microarray, 635/667 nm fluorescence, primary screen (AID 1153).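 Note: score merges spot fluorescence with signal-to-noise ratio from the scanned slide images.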 To be noted: higher = more signal.
A short description of assay [13]: plasmodial surface anion channel blockers, osmotic lysis – cell-based, P. falciparum Indochina, OD700, 1 h, primary screen (AID 1154). To be noted: P. falciparum Indochina infected RBC osmotic lysis, higher = more signal, called active from +8 up or from −8 down.
The nature of assay [14]: plasmodial surface anion channel blockers, osmotic lysis – cell-based, P. falciparum Indochina, OD700, 2 h, primary screen (AID 1155).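 Note: lysis reports solute entry through the parasite surface anion channel PSAC.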 To be noted: P. falciparum Indochina infected erythrocytes, higher = more signal, called active from +8 up or from −8 down.
A short description of assay [15]: changes in parasitized red cell lysis, either direction – P. falciparum Indochina, OD700, 3 h, PSAC antagonist project, primary screen (AID 1156). As to conditions: P. falciparum-infected erythrocytes, osmotic lysis, higher = more signal, called active from +8 up or from −8 down.
Assay [16] in a line: plasmodial surface anion channel blockers, osmotic lysis – cell-based, P. falciparum Indochina, OD700, 18 h, primary screen (AID 1157). As to conditions: P. falciparum Indochina infected erythrocytes, osmotic lysis OD700, 18 h; higher = more signal, called active from +8 up or from −8 down.
Assay [17] can be described thus: S6 kinase pathway phospho-S6 level changes – cell-based, A549, cytoblot, luminescence, serum-stimulated, primary screen (AID 1158).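 Note: serum-stimulated A549 lung adenocarcinoma cells; signal is phosphorylated S6 detected by cytoblot immunostaining with HRP secondary.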 To be noted: 5 h, higher = more signal.
Assay [18] deals with NADPH oxidase 2 (Homo sapiens) (UniProt P04839). The experiment in a line: compounds shifting NOX2 Amplex Red fluorescence – cell-based, HEK293-NOX2, PMA-stimulated, NOX inhibitor project, primary screen (AID 1159). Note: test concentration not given here. To be noted: 45 min, higher = more signal, called active from +8 up or from −8 down.
NADPH oxidase 2 (Homo sapiens), sequence (P04839 whole entry, looked up): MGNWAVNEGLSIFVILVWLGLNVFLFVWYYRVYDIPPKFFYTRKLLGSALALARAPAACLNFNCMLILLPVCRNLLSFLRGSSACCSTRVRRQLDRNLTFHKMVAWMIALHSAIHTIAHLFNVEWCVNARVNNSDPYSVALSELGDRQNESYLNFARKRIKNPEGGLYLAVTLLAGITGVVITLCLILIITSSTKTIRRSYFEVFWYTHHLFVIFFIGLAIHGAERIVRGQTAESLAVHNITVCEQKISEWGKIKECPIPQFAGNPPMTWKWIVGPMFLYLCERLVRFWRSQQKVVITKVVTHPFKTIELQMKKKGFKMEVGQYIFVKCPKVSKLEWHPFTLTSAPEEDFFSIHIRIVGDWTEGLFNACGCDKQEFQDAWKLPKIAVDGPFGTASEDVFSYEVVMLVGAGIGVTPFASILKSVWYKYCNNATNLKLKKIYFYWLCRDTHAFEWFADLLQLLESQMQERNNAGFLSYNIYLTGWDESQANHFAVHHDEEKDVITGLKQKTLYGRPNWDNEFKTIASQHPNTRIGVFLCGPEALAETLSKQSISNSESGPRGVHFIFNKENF
Assay [19] deals with NADPH oxidase 4 (Homo sapiens) (UniProt Q9NPH5). The experiment in a line: compounds shifting NOX4 Amplex Red fluorescence – cell-based, HEK293-NOX4, tetracycline-induced, NOX inhibitor project, primary screen (AID 1160). To be noted: HEK293-NOX4, Amplex Red H2O2 fluorescence, 45 min; higher = more signal, called active from +8 up or from −8 down.
NADPH oxidase 4 (Homo sapiens), sequence (Q9NPH5 whole entry, looked up): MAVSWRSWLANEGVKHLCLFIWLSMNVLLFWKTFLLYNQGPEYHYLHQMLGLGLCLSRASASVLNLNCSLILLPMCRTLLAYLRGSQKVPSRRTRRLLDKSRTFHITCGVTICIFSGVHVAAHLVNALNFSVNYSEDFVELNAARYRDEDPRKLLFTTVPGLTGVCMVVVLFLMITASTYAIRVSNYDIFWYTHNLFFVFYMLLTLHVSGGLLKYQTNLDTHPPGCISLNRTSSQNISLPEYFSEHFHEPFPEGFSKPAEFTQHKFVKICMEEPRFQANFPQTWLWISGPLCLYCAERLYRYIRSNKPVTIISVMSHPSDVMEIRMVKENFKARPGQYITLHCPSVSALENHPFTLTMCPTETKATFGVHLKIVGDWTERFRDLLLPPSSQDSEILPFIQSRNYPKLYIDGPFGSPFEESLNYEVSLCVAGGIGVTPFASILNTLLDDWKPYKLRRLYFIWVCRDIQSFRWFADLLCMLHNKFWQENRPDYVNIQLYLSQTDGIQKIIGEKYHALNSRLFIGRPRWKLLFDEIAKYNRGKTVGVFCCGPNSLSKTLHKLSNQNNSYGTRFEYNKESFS
The target in assay [20] is NADPH oxidase 5 (Homo sapiens) (UniProt Q96PH1). Briefly: compounds shifting NOX5 Amplex Red fluorescence – cell-based, HEK293-NOX5, NOX inhibitor project, primary screen (AID 1161). To be noted: HEK293-NOX5, ionomycin, 45 min, higher = more signal.
NADPH oxidase 5 (Homo sapiens), sequence (Q96PH1 whole entry, looked up): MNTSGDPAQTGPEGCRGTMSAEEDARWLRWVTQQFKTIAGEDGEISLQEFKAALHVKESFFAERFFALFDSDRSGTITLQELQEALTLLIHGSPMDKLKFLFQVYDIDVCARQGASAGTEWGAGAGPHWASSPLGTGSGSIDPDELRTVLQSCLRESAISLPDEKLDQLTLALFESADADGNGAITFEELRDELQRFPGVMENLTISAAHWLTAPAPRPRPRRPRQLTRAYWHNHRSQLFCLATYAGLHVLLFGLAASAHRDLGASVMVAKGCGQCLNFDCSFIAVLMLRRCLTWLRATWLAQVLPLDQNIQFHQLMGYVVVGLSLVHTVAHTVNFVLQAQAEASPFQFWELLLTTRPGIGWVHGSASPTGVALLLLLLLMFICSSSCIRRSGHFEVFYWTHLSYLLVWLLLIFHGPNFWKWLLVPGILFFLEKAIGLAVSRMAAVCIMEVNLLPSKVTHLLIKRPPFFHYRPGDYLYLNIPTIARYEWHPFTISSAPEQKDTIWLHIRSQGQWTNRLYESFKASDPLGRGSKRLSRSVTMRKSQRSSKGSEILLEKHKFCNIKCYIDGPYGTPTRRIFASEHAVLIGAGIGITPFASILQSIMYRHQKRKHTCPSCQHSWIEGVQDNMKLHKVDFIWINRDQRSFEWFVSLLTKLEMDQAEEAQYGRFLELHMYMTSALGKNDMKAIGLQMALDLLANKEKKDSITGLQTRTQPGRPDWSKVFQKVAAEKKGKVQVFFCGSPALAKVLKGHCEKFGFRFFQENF

Active and inactive are the calls of the source. Unless noted, the rule behind the calls is not given here.

Torsin-1A (Homo sapiens), sequence (O14656 whole entry, looked up): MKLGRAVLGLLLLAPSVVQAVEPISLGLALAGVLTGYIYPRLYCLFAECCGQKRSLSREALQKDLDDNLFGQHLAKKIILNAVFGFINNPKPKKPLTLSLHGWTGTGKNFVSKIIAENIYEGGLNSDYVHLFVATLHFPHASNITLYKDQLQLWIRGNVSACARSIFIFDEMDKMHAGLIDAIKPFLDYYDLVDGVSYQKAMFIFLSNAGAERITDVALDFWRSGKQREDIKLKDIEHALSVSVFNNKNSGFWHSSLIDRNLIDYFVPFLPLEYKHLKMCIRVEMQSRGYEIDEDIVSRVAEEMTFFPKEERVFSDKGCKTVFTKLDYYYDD

Turning to `CCCC[C@@H](O)C1=C(C)Cn2c(=O)n(-c3ccccc3)c(=O)n2[C@H]1CO`, the composite z-score is 0.0027 in [1]; -0.463 in assay [6]; -0.251 in assay [7]; 0.0705 in assay [8]; 0.141 in assay [9]; 0.317 in assay [10]. Besides, the composite z-score in [12] was -0.414. The z-score is -1.07 (inactive) in assay [2]; -0.275 (inactive) in assay [3]; 1.77 (inactive) in [4]; -0.844 (inactive) in [5]; 3.02 (inactive) in assay [11]; -0.262 (inactive) in assay [13]. Besides, the z-score in assay [14] is -0.957 (inactive); in assay [15] it was -0.0398 (inactive); in [16], -2.37 (inactive); in assay [17] it was 0.916; in assay [18], -0.943 (inactive); in assay [19] it was 0.216 (inactive). Moreover, the z-score in [20] was 0.616.
In the case of `CC(C)c1ccc(NN2C(C(O)c3ccccc3)C=CC3C(=O)N(c4ccccc4)C(=O)C32)cc1` (stereo not given), the composite z-score is 0.297 in assay [1]; 0.576 in assay [6]; 0.271 in assay [7]; -0.388 in assay [8]; 0.514 in assay [9]; -0.983 in [10]. In [12], the composite z-score came out at 0.395. For the same compound, the z-score in [2] is -0.0828 (inactive); in assay [3] it was -0.89 (inactive); in [4] it was 0.433 (inactive); in assay [5], -0.0336 (inactive); in [11], 0.2 (inactive); in assay [13], 4.51 (inactive). Besides, the z-score in [14] is 1.97 (inactive); in [15], 0.506 (inactive); in assay [16], 1.42 (inactive); in [17] it was -0.396; in assay [18] it was -0.365 (inactive); in [19] it was -2.49 (inactive). In addition, the z-score in [20] is -2.48.
`C=CC[C@H](OC(=O)Nc1ccc(SC)cc1)c1ccc(O)c(F)c1`: the composite z-score in assay [1] was -0.171; in [6] it was -0.588; in [7] it was -0.285; in assay [8], -0.135; in [9] it was -0.151; in assay [10], 0.988. In [12], the composite z-score was determined as 0.0226. Besides, the z-score was -0.489 (inactive) in assay [2]; -0.459 (inactive) in assay [3]; 0.31 (inactive) in [4]; 5.56 (inactive) in assay [5]; -0.705 (inactive) in assay [11]; 23.6 (active) in assay [13]. The z-score was 4.93 (inactive) in assay [14]; 1.45 (inactive) in assay [15]; 0.966 (inactive) in assay [16]; 0.49 in assay [17]; -5.66 (inactive) in assay [18]; -2.66 (inactive) in assay [19]. The z-score in assay [20] is -3.08.
Take `CN1C(=O)C2CC=C(C3=CCO[C@@H]3[C@H]3CCCN3S(=O)(=O)c3ccccc3[N+](=O)[O-])CC2C1=O` (stereo not given in full): the composite z-score in assay [1] is 0.0169; in assay [6] it was -0.102; in assay [7], 0.0516; in assay [8], -0.23; in assay [9], -0.282; in assay [10], -0.151. Besides, the composite z-score in assay [12] is -0.191. For the same compound, the z-score in assay [2] is 0.459 (inactive); in assay [3] it was 0.0769 (inactive); in [4], -0.505 (inactive); in assay [5], 1.14 (inactive); in [11] it was -0.62 (inactive); in assay [13] it was 5.38 (inactive). Besides, the z-score is 0.672 (inactive) in [14]; -0.604 (inactive) in assay [15]; -0.0627 (inactive) in [16]; -0.307 in assay [17]; 0.278 (inactive) in assay [18]; 1.22 (inactive) in assay [19]. Also, in [20], the z-score turned out to be 0.32.
On to `COC(=O)[C@@]1(Cc2ccc(F)cc2)[C@H]2c3cc(C(=O)N4CCCC4)n(C[C@H](O)CO)c3C[C@H]2CN1C(=O)c1ccccc1`, for which the composite z-score in assay [1] was 0.943; in assay [6], 1.12; in assay [7], 0.674; in [8] it was 0.0277; in assay [9], 0.332; in assay [10], -0.545. In assay [12], this compound had a composite z-score of 0.873. In addition, the z-score in assay [2] is 0.0849 (inactive); in assay [3] it was 0.339 (inactive); in assay [4] it was 0.0075 (inactive); in assay [5] it was -0.101 (inactive); in assay [11] it was -1.62 (inactive); in [13], 1.41 (inactive). The z-score was 0.542 (inactive) in assay [14]; 0.396 (inactive) in [15]; 0.668 (inactive) in [16]; -0.0929 in [17]; 0.709 (inactive) in assay [18]; -0.364 (inactive) in assay [19]. The z-score in [20] was -2.49.
`C=C1C(=O)C=C2CN(C(=O)c3ccccc3)[C@@](Cc3ccc(F)cc3)(C(=O)OC)[C@@H]12`: the composite z-score in assay [1] was 0.272; in assay [6], 1.87; in assay [7], 0.49; in assay [8], 0.172; in assay [9] it was 0.73; in [10], -0.0536. The composite z-score in [12] was 0.676. Besides, the z-score in [2] is -5.23 (inactive); in assay [3] it was 1.1 (inactive); in assay [4], -0.375 (inactive); in assay [5], -2.15 (inactive); in [11], -2.05 (inactive); in assay [13], -0.0775 (inactive). The z-score in assay [14] is -1.39 (inactive); in assay [15], -1.69 (inactive); in assay [16], -1.83 (inactive); in assay [17], -1.06; in assay [18] it was -3.94 (inactive); in assay [19] it was -4.76 (inactive). Further, the z-score in [20] was -3.73.
Regarding `O=C(O)C1=CC[C@H]2C(=O)N(c3ccccc3)C(=O)[C@@H]12`, the composite z-score in assay [1] was 0.144; in assay [6], 1.22; in assay [7], 0.0448; in [8], 1; in assay [9] it was 0.448; in [10], -0.323. The same compound yielded a composite z-score in assay [12] of 0.348. For the same compound, the z-score is 0.704 (inactive) in assay [2]; 0.317 (inactive) in assay [3]; 0.173 (inactive) in assay [4]; 0.676 (inactive) in [5]; -0.569 (inactive) in assay [11]; 0.61 (inactive) in assay [13]. Also, the z-score is 1.11 (inactive) in assay [14]; -0.803 (inactive) in assay [15]; 0.707 (inactive) in assay [16]; -1 in assay [17]; 0.536 (inactive) in assay [18]; -0.267 (inactive) in assay [19]. The z-score in [20] is -0.253.
As to `C=CC[C@H](O)c1ccc(O)c(F)c1`, the composite z-score in assay [1] was -0.863; in [6], -1.39; in assay [7], -0.0429; in assay [8] it was -3.98; in assay [9] it was -1.66; in assay [10] it was -1.11. For the same compound, the composite z-score in assay [12] is -0.555. Also, the z-score in assay [2] was -0.48 (inactive); in [3], -0.955 (inactive); in [4], -0.0392 (inactive); in assay [5], -0.535 (inactive); in assay [11] it was -0.421 (inactive); in assay [13], 0.307 (inactive). Moreover, the z-score in assay [14] was 0.131 (inactive); in [15] it was -0.304 (inactive); in [16], 0.255 (inactive); in assay [17], -0.165; in [18], -1.32 (inactive); in assay [19] it was -0.305 (inactive). For the same compound, the z-score in [20] came to 0.113.
